# Source: PubChem BioAssay AID372 (MTDP, 2006)
# In all, about 100,000 compounds went through this assay and about 770 (0.77%) were called active. The list comes from a sample in which actives are over-represented; it also holds similar structures and randomly drawn compounds. Values without a mark were called inactive. Cut-off read from the data, not from the text of the source: active = inhibition above about 50%; inactive = the rest.
# Biological target: Gag-Pol polyprotein (Human immunodeficiency virus type 1 group M subtype B (isolate HXB2)) (UniProt P04585)
# Experiment: RNase H inhibition, HIV 1 Gag Pol polyprotein, FRET biochemical assay, screening (AID 372)
# Conditions: HIV-1 RT RNase H, FRET RNA/DNA substrate fluorescence; at 10 µM; active compounds read high
row,SMILES,inhibition
1,CCOc1ccc(C(=O)NC(=S)Nc2cc(-c3nc4cc(C)ccc4o3)ccc2Cl)cc1,60% (active)
2,O=C(N=Nc1c(O)[nH]c2ccc(Br)cc12)C1COc2cc3ccccc3cc2O1 (stereo unspecified),4%
3,CCOC(=O)c1c(NC(=O)CN2C(=O)S/C(=C\c3ccccc3)C2=O)sc2c1CCCC2,10%
4,Cc1ccccc1NC(=O)c1c(NC(=O)c2ccco2)sc2c1CCC(C)C2 (stereo unspecified),51% (active)
5,Cc1ccc(-c2nc3cc(Cl)ccc3o2)cc1NC(=O)c1cccc(Cl)c1Cl,16%
6,Cc1cccc(NC(=O)c2cccnc2)c1,13%
7,COc1ccc(-c2csc(/C(C#N)=C\Nc3cc(OC)c(Cl)cc3OC)n2)cc1,52% (active)
8,CCCCCCOC(=O)C1=C(C)NC(=O)NC1c1ccc(Br)cc1 (stereo unspecified),53% (active)
9,COc1cc([N+](=O)[O-])ccc1NC(=O)c1ccccc1,16%
10,O=C(CSc1nc2ccccc2s1)NC1CCCCC1,0%
11,CCN(CC)c1nc2c(s1)C(=O)CC(C)(C)C2,0%
12,CCOC(=O)c1ccc(N2C(=N)S/C(=C\c3ccc(N4CCOCC4)cc3)C2=O)cc1,15%
13,COc1ccc(N2C(=O)/C(=C/c3cccn3-c3ccc(Br)cc3)C(=O)NC2=S)cc1,29%
14,CCOC(=O)c1c(N)n(CCOC)c2nc3ccccc3nc12,0%
15,O=C(c1cc(Cl)ccc1Cl)N1CCN(c2ccccc2)CC1,5%
16,C#CCSc1nc(C)cc(C)c1C#N,13%
17,Cc1ccc(S(=O)(=O)c2nc(N)sc2Cl)cc1,30%
18,Cc1ccccc1NCC(=O)N/N=C\c1c(Br)cc(Br)c(O)c1Br,16%
19,N#Cc1ccccc1COc1ccc(/C=C2/NC(=S)NC2=O)cc1,23%
20,Cc1ccc2nc(-c3ccc(NC(=O)Cc4ccc(Cl)cc4)cc3)sc2c1,24%
21,O=C(Nc1ccc(O)cc1)c1ccc2c(c1)C(=O)N(c1cccc(N3C(=O)c4ccc(C(=O)Nc5ccc(O)cc5)cc4C3=O)n1)C2=O,54% (active)
22,CCC(=O)Nc1ccc2nc(SCC(=O)Nc3ccc(C(C)=O)cc3)sc2c1,14%

row,SMILES,inhibition
1,O=C(Nc1ccc2oc(-c3ccc(Br)cc3)nc2c1)c1ccc(Cl)c([N+](=O)[O-])c1,58% (active)
2,O=C1NC(=S)N(c2cccc(Br)c2)C(=O)/C1=C/c1cccn1-c1ccccc1,39%
3,COc1cccc(Nc2nnc(-c3cc4cc(OC)ccc4oc3=O)s2)c1,43%
4,O=C(O)c1ccccc1C(=O)Nc1ccc2c(c1)C(=O)c1ccccc1C2=O,0%
5,Cc1ccc(OCCCNC(C)(C)C)c(C)c1,10%
6,Cc1ccc2oc(-c3ccc(NC(=O)COc4ccc(Br)cc4)cc3)nc2c1,59% (active)
7,COc1cc(/C=c2\sc3nc4c(C)c(C)ccc4n3c2=O)cc(Cl)c1O,31%
8,Cc1ccc(-c2nc3cc(Cl)cc(Cl)c3o2)cc1NC(=O)c1ccc2c(c1)OCCO2,24%
9,CCOC(=O)C1=C(C)N=c2s/c(=C/c3ccc(-c4cc([N+](=O)[O-])ccc4OC)o3)c(=O)n2C1c1cccs1 (stereo unspecified),8%
10,CCOc1ccc(-c2nc3cc(NC(=S)NC(=O)c4ccccc4Br)ccc3o2)cc1,20%
11,O=C(Nc1ccc2oc(-c3ccc(F)cc3)nc2c1)c1cc(Br)ccc1Cl,2%
12,COC(=O)C1=C(C(=O)OC)SC2(S1)C(C(=O)OC)=C(C(=O)OC)SC1=C2c2cccc(C)c2NC1(C)C,18%
13,COc1ccc(-n2nnnc2SCC(=O)Nc2c(C)cc(C)cc2C)cc1,12%
14,O=[N+]([O-])c1ccc(-c2ccco2)c(Cl)c1,14%
15,CS/C(N)=N\N=C\c1cc([N+](=O)[O-])ccc1O,18%
16,O=C(Nc1ccc(S(=O)(=O)N2CCCCC2)cc1)c1ccccc1Cl,57% (active)
17,COC(=O)C1=C(C)NC(=O)/C1=C\c1ccccc1,8%
18,O=C(O)Cn1cc(/C=C2/C(=O)NC(=O)N(c3ccccc3F)C2=O)c2ccccc21,10%
19,COc1ccc(CC(=O)N/N=C/c2ccc(-c3cc(Cl)ccc3C)o2)cc1,74% (active)
20,COc1cc(/C=C2\SC(=S)N(C3CCCCC3)C2=O)ccc1O,8%
21,Cc1c(OCC(N)=O)ccc2c1oc(=O)c1ccccc12,47%
22,CC1=NN(c2ccc(S(N)(=O)=O)cc2)C(=O)/C1=C\c1ccc(-c2cccc([N+](=O)[O-])c2)o1,57% (active)

row,SMILES,inhibition
1,COc1cccc(/C=C2\N=C(c3cccs3)OC2=O)c1OC,8%
2,CCN(CC)S(=O)(=O)c1ccc(C(C)(C)C)cc1,15%
3,O=C(NC(=S)Nc1ccc2oc(-c3cc(Cl)ccc3Cl)nc2c1)c1cccc(F)c1,18%
4,O=C(/C=C\Nc1ccccn1)c1ccc(Cl)cc1,9%
5,COc1cc(/C=C2\SC(=S)NC2=O)cc(Br)c1OC(C)=O,4%
6,CCOC(=O)c1ccc(N2C(=O)C3C(C2=O)C2(c4ccccc4)C(=O)C3(c3ccccc3)C(c3ccc(OC)cc3)=C2c2ccc(OC)cc2)cc1 (stereo unspecified),44%
7,CCOC(=O)N(Cc1ccccc1)C(C(=O)O)C(C(=O)O)N(Cc1ccccc1)C(=O)OCC (stereo unspecified),0%
8,Cc1ccc(OCCOc2cccc(/C=C3/SC(=S)NC3=O)c2)cc1,56% (active)
9,Cc1ccc(-c2nc(NC(=O)c3cccc(F)c3)sc2-c2ccccc2)cc1,16%
10,O=C(c1cc(-c2ccccc2)nc2ccccc12)N1CCc2ccccc2C1,9%
11,N#C/C(=C\c1ccc(OC(=O)c2ccco2)cc1)C(=O)Nc1ccccc1Br,50% (active)
12,O=C(Nc1c(-c2ccccc2)c2cc(Br)ccc2[nH]c1=O)c1cccc(Cl)c1,23%
13,COc1cc(/C=C2\NC(=S)NC2=O)ccc1OCc1c(C)no[n+]1[O-],53% (active)
14,Cc1ccccc1N=C(NOCc1ccc(Cl)cc1Cl)c1nonc1N,13%
15,O=C1NC(=O)N(c2ccc(Br)cc2)C(=O)/C1=C/c1ccco1,12%
16,Brc1ccc(-c2nnnn2-c2ccccc2)cc1,12%
17,O=C1C=CC(=NS(=O)(=O)c2ccc(F)cc2)C=C1,43%
18,Cc1ccc(N2NC(=O)/C(=C/c3ccc(O)cc3)C2=O)cc1C,13%
19,O=C1CCCC2=C1C(c1ccccc1Cl)Nc1ccc(C(=O)c3ccccc3)cc1N2 (stereo unspecified),1%
20,CC1(C)NC(=O)N(CC(O)CN(c2cccc([N+](=O)[O-])c2)S(=O)(=O)c2ccccc2)C1=O (stereo unspecified),0%
21,CCCc1cc2c(-c3ccccc3)cc(=O)oc2cc1OCC,22%
22,Cc1cc(C)nc(/N=C(/N)Nc2ccc(C(=O)O)cc2)n1,3%

row,SMILES,inhibition
1,COc1cc(C2NC(=O)NC(C)=C2C(=O)OCc2ccc3c(c2)OCO3)cc(OC)c1OC (stereo unspecified),9%
2,O=C(N/N=C\c1ccc([N+](=O)[O-])cc1)c1cccc2cc[nH]c12,8%
3,COc1ccc(-c2nnc(N)s2)cc1,7%
4,COc1ccccc1C1NC(=S)NC(C)=C1C(C)=O (stereo unspecified),5%
5,CC(=O)ON=C1CC(C)(C)NC(C)(C)C1,4%
6,COc1ccc(-n2nc3ccc(NC(=O)c4ccc(OC)c([N+](=O)[O-])c4)cc3n2)cc1,3%
7,Cc1ccc(C(=O)NC(=S)Nc2ccc(Cl)c(-c3nc4ccc(C)cc4o3)c2)cc1,15%
8,Cc1ccc(OCC(=O)Nc2cccc(-c3nc4cc(Cl)ccc4o3)c2C)c(C)c1,27%
9,Cc1sc(NC(=O)c2ccc(Br)o2)c(C#N)c1C,4%
10,CCOc1ccc(N2C(=O)NC(=O)/C(=C\c3ccc(I)o3)C2=O)cc1,5%
11,O=C(Nc1ccc([N+](=O)[O-])cc1Cl)c1cccnc1,5%
12,O=C(Nc1ccc(O)c(-c2nc3ccccc3o2)c1)c1ccc(F)cc1,6%
13,COc1ccccc1OCCOc1ccc(C=NNC(=S)Nc2ccccc2)cc1OC,5%
14,Cc1sc(NC(=O)c2ccco2)c(C#N)c1C,7%
15,COc1ccc(-n2nc3cc(C)c(NC(=O)COc4ccc([N+](=O)[O-])cc4)cc3n2)cc1,6%
16,CC(C)(C)c1cc(C(c2ccccc2O)N2CCOCC2)cc(C(C)(C)C)c1O (stereo unspecified),22%
17,O=C1NC(=S)S/C1=C/c1ccc(Cl)cc1,10%
18,O=C(COc1ccc(Br)cc1)Nc1ncc(S(=O)(=O)c2ccc([N+](=O)[O-])cc2)s1,19%
19,COc1ccc([N+](=O)[O-])cc1-c1ccc(/C=N/n2cnnc2)o1,57% (active)
20,COc1ccc(CC(=O)Nc2ccc(Br)c(C)c2)cc1OC,12%
